Assays:
Experiment in all cases: PBM binding z-score (relative to random genomic background probes); higher = stronger binding; sequences stand for … in GC…GCGATTGACAGCGTAGAATGAAGG
[1] = tested on: FXR:RXRa (NR concentration 270 nM, RXRa partner concentration 90 nM)
Procedure, shortened: (§1)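 Ligand-free nuclear receptor dimers were applied to custom Agilent 4×180K protein-binding microarrays whose double-stranded probes carried direct-repeat seeds, single-nucleotide variants, half-site ablations and random human genomic background sequences in 34-nt variable regions. Incubation lasted 1 h. Binding z-scores were computed against the random background probes from regression-normalized fluorescence.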

[2] = tested on: LXRa:RXRa (NR concentration 270 nM, RXRa partner concentration 90 nM)
Procedure, shortened: as §1

[3] = tested on: LXRa homodimer (NR concentration 270 nM)
Procedure, shortened: as §1

[4] = tested on: LXRb:RXRa (NR concentration 270 nM, RXRa partner concentration 90 nM)
Procedure, shortened: as §1

[5] = tested on: LXRb homodimer (NR concentration 270 nM)
Procedure, shortened: as §1

[6] = tested on: PPARa:RXRa (NR concentration 270 nM, RXRa partner concentration 90 nM)
Procedure, shortened: as §1

[7] = tested on: PPARg:RXRa (NR concentration 180 nM, RXRa partner concentration 90 nM)
Procedure, shortened: as §1

[8] = tested on: PPARg:RXRa 270nM:90nM, anti-RXR (NR concentration 270 nM, RXRa partner concentration 90 nM)
Procedure, shortened: as §1

[9] = tested on: PPARg:RXRa 30nM:10nM, anti-RXR (NR concentration 30 nM, RXRa partner concentration 10 nM)
Procedure, shortened: as §1

[10] = tested on: PPARg:RXRa 90nM:30nM, anti-RXR (NR concentration 90 nM, RXRa partner concentration 30 nM)
Procedure, shortened: as §1

[11] = tested on: PPARg:RXRa DBDmut IVT, anti-RXR (DBD mutation: RXRa K156A/R161A, NR concentration 270 nM, RXRa partner concentration 90 nM)
Procedure, shortened: as §1

[12] = tested on: PPARg:RXRa IVT, anti-PPARg (NR concentration 270 nM, RXRa partner concentration 90 nM)
Procedure, shortened: as §1

[13] = tested on: PPARg DBDmut:RXRa IVT, anti-PPARg (DBD mutation: PPARg1 K132A/R137A, NR concentration 270 nM, RXRa partner concentration 90 nM)
Procedure, shortened: as §1

[14] = tested on: PPARg DBDmut IVT, anti-PPARg (DBD mutation: PPARg1 K132A/R137A, NR concentration 270 nM)
Procedure, shortened: as §1

[15] = tested on: PPARg homodimer (NR concentration 180 nM)
Procedure, shortened: as §1

[16] = tested on: PXR:RXRa (NR concentration 270 nM, RXRa partner concentration 90 nM)
Procedure, shortened: as §1

[17] = tested on: PXR homodimer (NR concentration 270 nM)
Procedure, shortened: as §1

[18] = tested on: RARa:RXR (NR concentration 270 nM, RXRa partner concentration 90 nM)
Procedure, shortened: as §1

[19] = tested on: RARa homodimer (NR concentration 270 nM)
Procedure, shortened: as §1

[20] = tested on: RARb:RXRa (NR concentration 270 nM, RXRa partner concentration 90 nM)
Procedure, shortened: as §1

| Sequence | PBM binding z-score [1] | PBM binding z-score [2] | PBM binding z-score [3] | PBM binding z-score [4] | PBM binding z-score [5] | PBM binding z-score [6] | PBM binding z-score [7] | PBM binding z-score [8] | PBM binding z-score [9] | PBM binding z-score [10] | PBM binding z-score [11] | PBM binding z-score [12] | PBM binding z-score [13] | PBM binding z-score [14] | PBM binding z-score [15] | PBM binding z-score [16] | PBM binding z-score [17] | PBM binding z-score [18] | PBM binding z-score [19] | PBM binding z-score [20] |
| --- | --- | --- | --- | --- | --- | --- | --- | --- | --- | --- | --- | --- | --- | --- | --- | --- | --- | --- | --- | --- |
| TCTAGTCGGTCACGGAGGTCACACACGACGGGTA | 4.64 | 4.8 | 4.58 | 3.54 | 0.882 | 4.58 | 5.07 | 4.97 | 3.86 | 4.54 | 4.17 | 5.71 | 2.36 | 0.492 | 3.93 | 4.93 | 2.24 | 5.02 | 1.39 | 4.56 |
| TCATATAGGTAAATGCTAGGTGAAACTCCGATCT | 1 | 0.883 | 0.327 | 0.756 | -0.00744 | 1.4 | 0.976 | 2.12 | 4.01 | 2.96 | 4.38 | 2.75 | 0.957 | 1.1 | 0.711 | 0.57 | 0.499 | 0.959 | 0.953 | 0.548 |
| GCATATAGGTAATACAAGGTGAGAGTCCGATTGT | 0.288 | 0.937 | -0.139 | 0.0719 | -0.459 | 0.92 | 1.14 | 1.19 | 0.605 | 0.684 | 4.28 | 3.14 | 1.33 | 0.73 | 0.397 | 0.114 | 0.184 | 1.59 | 0.608 | 0.335 |
| GCTATTAGTTGAAAGGGTAACCGAATGATTCTCG | -0.0135 | 0.398 | 0.254 | 0.557 | -0.148 | 1.63 | 1.39 | 3.38 | 1.36 | 3.03 | 0.535 | 0.734 | 0.307 | 0.443 | 0.807 | 0.366 | 0.207 | 1.02 | 0.465 | 0.813 |
| TCGAGTAGGTTAGGGGCTTTCAGAATGGCGTCGA | -0.147 | 0.172 | -0.23 | 0.6 | -0.232 | 0.524 | 0.208 | 1.76 | 0.813 | 1.15 | 2.03 | 1.11 | -0.958 | -0.419 | 0.523 | -0.179 | -0.00687 | -0.485 | 0.102 | 0.395 |
| GCTGTTAGGTCAGGTTGGTCAGCTAACGGGTACG | 1.95 | 1.14 | -0.132 | 1.04 | 0.0917 | 1.79 | 0.166 | 1 | -0.41 | 0.138 | 2.26 | 1.9 | -0.586 | 0.313 | 1.07 | 0.645 | -0.159 | 1.28 | 0.0798 | 3.49 |
| TCTTGTAGATCAATAGTGGTTAAGAAAGTGCGCT | 0.499 | 0.37 | -0.000472 | 0.00968 | 0.297 | 0.451 | -0.385 | 1.4 | 2.83 | 2.06 | 1.98 | 0.303 | 0.28 | 1.33 | 0.545 | 0.46 | 0.364 | 0.481 | 0.947 | 0.0691 |
